# In the library only some 3.8% were active in any assay of this set; here they are far more common.
# NTMT1 inh = blocks human N-terminal methyltransferase 1 activity. 59,000 compounds, 2.5% hits. NTMT1 MTase-Glo SAH luminescence, purified enzyme. Q9BV86. Potency, µM (doses to about 114 µM), without a hit: top-dose activity change, negative = inhibition, hits mostly inhibitors;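 further: potency means the concentration at half of the fitted maximal effect; plate controls were DMSO vehicle for no effect and no enzyme for full effect; nearly all actives have a fitted effect of over 65% in size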
# Target sequence (Q9BV86 whole entry, looked up): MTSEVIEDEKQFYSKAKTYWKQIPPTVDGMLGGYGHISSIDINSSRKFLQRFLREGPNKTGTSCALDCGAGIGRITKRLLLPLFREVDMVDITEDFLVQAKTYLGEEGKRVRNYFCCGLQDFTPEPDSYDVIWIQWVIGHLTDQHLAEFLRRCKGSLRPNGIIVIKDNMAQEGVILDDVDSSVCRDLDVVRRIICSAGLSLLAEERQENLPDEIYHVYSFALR
# B2AR arrestin ag = ADRB2 beta-arrestin recruitment | P07550 | HTLA Tango cells, beta-arrestin recruitment, luciferase luminescence, 18 h | Potency, µM (titrated, usually from 46.1 µM), most hits filed as activators | 44,000 tested, under 10 active | AID 1347077;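 further: potency means the concentration at half of the fitted maximal effect; 0% = DMSO and full agonism = EC100 isoproterenol or metaproterenol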
#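 Receptor–beta-arrestin recruitment read by tTA-responsive luciferase: compound titrations (up to 46 µM) incubated 18 h with Tango cells, then luminescent substrate 15 min at room temperature. Concentration-response fits classified by r2, efficacy and activity.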
# OvCa metastasis = ovarian cancer metastasis inhibition, 3D TME model. SKOV3ip1-GFP adhesion/invasion on 3D omental model, fluorescence. Potency, µM (top dose mostly 45.8 µM), for inactives: at the top dose activity change, negative = inhibition, most hits filed as inhibitors. 46,000 compounds, 0.1% hits;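 further: potency means the concentration at half of the fitted maximal effect; plate controls were DMSO wells for no effect and tomatine positive control wells for full effect; nearly all actives have a fitted effect of over 65% in size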
#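 Primary human omental fibroblast/mesothelial 3D culture pre-formed 48 h. SKOV3ip1-GFP cells added with compounds (0.36-46 umol/L), incubated 2 h RT/16 h 37 C, fixed; GFP cells quantified at 488/509 nm.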
# GALK inhibitor = inhibitors of human galactokinase (GALK); Potency, µM (top dose mostly 57.5 µM), for the others: top-dose activity, negative = inhibition, most hits filed as inhibitors; recombinant GALK, Kinase-Glo ATP luminescence, 1 h; P51570; 44,000 tested, under 10 active;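 further: plate controls were full GALK reaction for no effect and reaction lacking GALK for full effect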
#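 Luminescent ATP-depletion readout (Kinase-Glo Plus, 10 min) after 1 h RT reaction of 5 nM GALK, 35 uM ATP, 100 uM galactose, pH 8.0 HEPES buffer. Decreased kinase activity scored as inhibition.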
# DRV1 agonist = GPR32 (DRV1) agonism, beta-arrestin recruitment. activation, % at 76.9 µM. 48,000 compounds, 2.5% hits. CHO-K1 GPR32 beta-arrestin PathHunter luminescence, 90 min; zero percent set by DMSO-only wells. O75388;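 active means activation of at least 60% and not above a set upper limit, about 1 call in 100 departs from these limits; inconclusive means activation of 40% to 60%, or above that upper limit; inactive means activation under 40%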; further: 0% is about no effect
#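 Using DMSO wells as EC0, agonist-induced signal was taken as chemiluminescence from beta-Gal reconstituted upon beta-arrestin recruitment to GPR32 in CHO-K1 cells after 90 min compound treatment.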
# TSG101-PTAP inh = blocks PTAP binding to human TSG101, validation | Fluorescence polarization, FITC-PTAP peptide/Tsg101, 20 min | Potency, µM (highest dose often 115 µM), usual class: inhibitors | 44,000 tested, under 10 active | AID 1347069; further: potency means the concentration at half of the fitted maximal effect; 0% is about no effect
#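 Read-out is FITC fluorescence polarization. Compounds were added to Tsg101 binding domain (10 uM final), then FITC-PTAP peptide (50 nM final), 20 min at r.t. Total S+P intensity flags fluorescent compounds.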
# Sfp PPTase inh = inhibits purified B. subtilis Sfp PPTase; shares compounds with NTMT1 inh; purified Sfp PPTase enzyme activity, qHTS; Potency, µM (titrated, usually from 114 µM), for inactives: at the top dose activity change, negative = inhibition, most hits filed as inhibitors; 230 compounds, 78% hits
# Bsub HM489 growth = Sfp PPTase inhibitors: growth inhibition of B. subtilis HM489 | shares compounds with NTMT1 inh | B. subtilis HM489 (acpS-) growth, BacTiter-Glo, 5 h | Potency, µM (top dose mostly 114 µM), for the others: at the highest dose activity change, negative = inhibition, hits mostly inhibitors | 220 compounds, 50% hits
# Sfp gel opt = inhibitors of Bacillus subtilis Sfp PPTase, gel-based followup; shares compounds with NTMT1 inh; purified Sfp PPTase, gel-based product detection; Potency, µM (top dose mostly 250 µM), inactives show at the top dose activity change, negative = inhibition, usual class: inhibitors; 220 compounds, 54% hits; AID 540355
# Sfp inh gel = inhibits B. subtilis Sfp PPTase in gel-based assay. shares compounds with NTMT1 inh. Potency, µM (doses to about 250 µM), for inactives: top-dose activity change, negative = inhibition, most hits filed as inhibitors. 45 compounds, 90% hits. purified Sfp PPTase, gel-based product detection. AID 602362
# Sfp SAR2 = inhibitors of Bacillus subtilis Sfp PPTase, SAR round 2; purified Sfp enzyme, PPTase activity, qHTS; shares compounds with NTMT1 inh; AID 602370; 230 compounds, 87% hits; Potency, µM (top dose mostly 57.1 µM), inactives show at the highest dose activity change, negative = inhibition, hits mostly inhibitors
# hGST A1-1 inh = inhibits hGST A1-1 in Sfp inhibitor counter-screen. hGST A1-1 enzyme activity counter-screen, qHTS. 55 tested, under 10 active. shares compounds with NTMT1 inh. Potency, µM (top dose mostly 114 µM), inactives show at the top dose activity change, negative = inhibition, usual class: inhibitors
# HSD17B4 inh = HSD17B4 (human) inhibition, HPGD counter-screen; shares compounds with NTMT1 inh; purified HSD17B4, estradiol/NAD+, NADH fluorescence; Potency, µM (series often up to 57.1 µM), without a hit: at the top dose activity change, negative = inhibition, usual class: inhibitors; 230 compounds, 10% hits
# ALDH1A1 counter = inhibits human ALDH1A1, off-target for HPGD inhibitors; shares compounds with NTMT1 inh; recombinant ALDH1A1, NADH fluorescence, propionaldehyde/NAD+; Potency, µM (series often up to 57.1 µM), inactives show at the highest dose activity change, negative = inhibition, usual class: inhibitors; 230 compounds, 93% hits
# NNMT counter = human NNMT inhibition, NTMT1 counter-screen; shares compounds with NTMT1 inh; NNMT MTase-Glo luminescence, SAH detection; Potency, µM (top dose mostly 57.1 µM), for the others: at the top dose activity, negative = inhibition, actives largely listed as inhibitors; 120 compounds, 10% hits; AID 1645878
# Target sequence (P40261 whole entry, looked up): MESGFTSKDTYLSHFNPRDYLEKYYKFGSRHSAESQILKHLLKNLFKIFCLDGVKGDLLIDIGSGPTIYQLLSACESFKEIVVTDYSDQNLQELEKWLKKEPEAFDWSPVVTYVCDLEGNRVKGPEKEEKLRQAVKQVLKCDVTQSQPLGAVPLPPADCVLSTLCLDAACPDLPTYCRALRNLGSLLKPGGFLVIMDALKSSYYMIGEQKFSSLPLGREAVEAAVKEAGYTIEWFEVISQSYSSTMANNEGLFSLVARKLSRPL
# * marks the source's active call; other numbers are inactive results; i = inactive; ? = inconclusive; nt = not tested or not shown; [ ] = remark or other dose. Unless noted, the call rests on the fitted dose curve; in most records, active means well fitted curve in the direction sought with a large enough effect; inconclusive means small, poorly fitted or top-dose-only effect, or another doubt; inactive means no such curve, though single readings can be large; an effect the other way counts as inactive or inconclusive.
SMILES,NTMT1 inh,B2AR arrestin ag,OvCa metastasis,GALK inhibitor,DRV1 agonist,TSG101-PTAP inh,Sfp PPTase inh,Bsub HM489 growth,Sfp gel opt,Sfp SAR2,HSD17B4 inh,ALDH1A1 counter,others
Cc1cc(C)nc(NC(=S)N2CCN(c3ccc(Cl)c(Cl)c3Cl)CC2)c1,?,nt,nt,nt,nt,nt,2.4µM*,7.4µM*,?,0.73µM*,-23%,19µM*,
N#Cc1nc(Nc2ccccc2)nc(NC2CCCC2)n1,-13%[57.5 µM],nt,nt,nt,nt,nt,nt,nt,nt,nt,nt,nt,
COc1cc2c(NC3CCN(C(C)C)CC3)nc(C3CCCCC3)nc2cc1OCCCN1CCCC1,?,nt,12µM*,nt,nt,nt,nt,nt,nt,nt,nt,nt,NNMT counter=?
O=C(Nc1ccc(F)cc1F)N1CCN(c2ccc(Cl)c(Cl)c2)CC1,1%,i,-29%,-2%,28,i,nt,nt,nt,nt,nt,nt,
Cc1ccnc(NC(=S)N2CCN(c3ccc(Cl)cc3Cl)CC2)c1,?,nt,nt,nt,nt,nt,1.9µM*,8.3µM*,13µM*,0.73µM*,-18%,5.4µM*,
Cc1cncc(NC(=S)N2CCN(c3cccc(C(F)(F)F)c3)CC2)c1,?,nt,nt,nt,nt,nt,?,-13%,?,?,-30%,-114%,
Cc1nc(C#Cc2ccnc(Cl)c2)c(C)n1-c1ccc(OC(F)(F)F)cc1,?,nt,nt,nt,nt,nt,nt,nt,nt,nt,nt,nt,NNMT counter=-17%
Cc1cc(C)nc(NC(=S)N2CCN(c3ccc4ncccc4c3[N+](=O)[O-])CC2)c1,?,nt,nt,nt,nt,nt,5.9µM*,-21%,-59%,2.9µM*,-16%,19µM*,

# From PubChem
